# PubChem BioAssay AID1259389 (Center for Chemical Genomics, University of Michigan, 2018)
# The campaign covered roughly 100,000 compounds. About 620 (0.62%) were called active. The sample as a whole holds a higher share of actives than the screen did. A number with no mark means an inactive call. How the source made its calls: active means z-score of 3 or more in at least 2 runs; inactive means the rest.
# Assay: TAR RNA-Tat peptide displacers, HIV-1, primary screen, biochemical, FRET, FAM/TAMRA-labeled Tat (AID 1259389)
# Settings: HIV-1 TAR RNA, Tat peptide displacement FRET; active compounds read high
row,SMILES,z-score
1,CC1CCCN(C(=O)Cn2c(=O)oc3cc(S(=O)(=O)N4CCCCC4C)ccc32)C1 (stereo not drawn),1.86
2,Cc1cccc(NC(=O)c2cc3c(s2)-c2ccccc2S(=O)(=O)C3)n1,1.46
3,CCC(CC)C(=O)Nc1ccc(OCc2cc(=O)n3cccc(C)c3n2)cc1,2.07
4,Cc1n[nH]c(C)c1Nc1nc(-c2ccc(O)c(O)c2)cs1,28.7 (active)
5,C[C@@H]1O[C@@H](OC[C@H]2O[C@@H](Oc3cc(O)c4c(c3)O[C@H](c3ccc(O)c(O)c3)CC4=O)[C@H](O)[C@@H](O)[C@@H]2O)[C@H](O)[C@H](O)[C@H]1O,3.52 (active)
6,O=C1CCCC2=C1C(c1cccs1)N(C(=O)CCC(=O)N1CCOCC1)c1ccccc1N2 (stereo not drawn),0.78
7,O=C(CSc1ccc(-c2ccccn2)nn1)Nc1ccccc1,2.09
8,CCCCn1c(C)c(C)c2c1ncn1nc(Cc3ccc(OC)cc3)nc21,0.12
9,COCCCN1C(=O)c2cc3sccc3n2CC1(C)C(=O)NC1CCCC(C)C1C (stereo not drawn),2.51
10,Cc1cc2c(cc3c(=O)n(CC(=O)NC4CCCC(C)C4C)ncn32)s1 (stereo not drawn),-0.21
11,CCN(CC)C(=O)Cn1c(-n2nc(C)cc2C)nc2c(c1=O)CCCC2,1.12
12,CCNC(=O)C1=CC(c2cccs2)=NS(=O)(=O)N1C,1.38
13,Cc1c(C(=O)N2CCC(C)CC2)c(S(=O)(=O)N2CCN(C3CCCCC3)CC2)c(C)n1C,1.14
14,CCC(C)N(CCNC(=O)Nc1cn(C)c(=O)c2ccccc12)Cc1ccco1 (stereo not drawn),1.06
15,O=C(Nc1nc2nc(-c3ccccc3)cc(=O)n2[nH]1)C1CC1,2.82
16,CCNc1nc(Nc2ccc(Cl)cc2C)c2cnn(C)c2n1,0.26
17,O=C(O)C1Nc2ccc(Cl)cc2C2C=CCC12 (stereo not drawn),42 (active)
18,CCCCn1c(=O)[nH]c(=O)c2sc(N)nc21,0.78
19,COc1ccc(-c2nc3ccccc3[nH]2)cc1OC,2.05
20,Cc1ccn2c(=O)c(C(=O)NCCCOC(C)C)c(O)nc2c1,0.76
21,C=CCOC(=O)C1=C(C)NC2=C(C(=O)CC(C)(C)C2)C1c1cc2c(cc1Cl)OCO2 (stereo not drawn),0.26
22,O=C(Nc1ccccc1Br)c1cnn(-c2ccccc2)c1-n1cccc1,1.05
23,Cc1cc(=O)oc2c1c(C)nn2-c1cccc(Br)c1,2.1
24,C#CCSc1nc2c(c(=O)[nH]1)C(c1ccc(OCCCC)cc1)CC(=O)N2 (stereo not drawn),-0.97
25,COc1ccc(-c2nn3c(-c4ccccc4)nnc3s2)cc1OC,21 (active)

row,SMILES,z-score
1,C=CCNC(=O)c1sc(=S)n2c1[nH]c(=O)c1ccc(C(=O)OC)cc12,-0.19
2,O=C(NCc1ccc2c(c1)OCO2)c1sc(=S)n2c1[nH]c(=O)c1ccccc12,8.38 (active)
3,O=S(=O)(c1ccc(Cl)cc1)N(Cc1nc(-c2ccccc2)no1)C1CCCCC1,-0.39
4,COC(=O)c1cc2n(n1)CC(C)(C(=O)NC1CCC(C)CC1)N(CCc1cccs1)C2=O (stereo not drawn),0.65
5,O=c1ccc2cc(S(=O)(=O)N3CCN(C4CCCCC4)CC3)ccc2[nH]1,18.9 (active)
6,O=C1c2ccccc2S(=O)(=O)N1Cc1nnnn1-c1ccccc1,2.08
7,NC(=O)C1CCN(c2nc3c(S(=O)(=O)c4cccc(Cl)c4)nnn3c3ccsc23)CC1,0.52
8,CCCNS(=O)(=O)c1ccc2c(c1)CC(C)N2C(=O)C1CC1 (stereo not drawn),0.52
9,CC1CCN(S(=O)(=O)c2ccc3[nH]c(=O)ccc3c2)CC1,-0.99
10,CCC(C)NC(=O)Cn1c(=O)n(CC2CCC(C(=O)N3CCCC3)CC2)c(=O)c2sccc21 (stereo not drawn),0.29
11,CC1Sc2ccc(S(=O)(=O)N(C)c3ccc(Br)cc3)cc2NC1=O (stereo not drawn),1.17
12,Cc1ccc(C2Nc3cccc4cccc(c34)N2)cc1,6.71 (active)
13,Cc1cc(=O)oc2c1c(C)nn2-c1ccc(Cl)cc1,6 (active)
14,Cn1c(=O)oc2cc(S(=O)(=O)CCC(=O)Nc3cccc(F)c3)ccc21,0.47
15,O=c1c2ccccc2nc2sc(Nc3ccc4c(c3)OCO4)nn12,18.8 (active)
16,Nc1ccc(-c2cc(=O)n3[nH]cnc3n2)cc1,10.6 (active)
17,Cc1c(C(=O)N2CCOCC2)oc2c1-c1nn(CC(=O)NC3CCCc4ccccc43)cc1CC2 (stereo not drawn),3.05
18,CCN1CCN(c2ncnc3sc(C(=O)N4CCC(N5CCCCC5)CC4)c(C)c23)CC1,1.72
19,CCNc1nc(NCCN(C)C)nc2c1cnn2C,1.49
20,O=C1C(=O)N(CCCN2CCOCC2)C(c2ccc(F)cc2)/C1=C(\O)c1ccc(F)cc1 (stereo not drawn),-0.23
21,CCC1Sc2ccc(S(=O)(=O)CCC(=O)NCCc3sccc3C)cc2NC1=O (stereo not drawn),-0.87
22,CN1C(C(=O)NCc2ccccc2)=CC(c2ccc3c(c2)OCO3)=NS1(=O)=O,3.21 (active)
23,O=C1c2ccccc2C(Nc2ccc(F)cc2F)N1c1ccccn1 (stereo not drawn),2.34
24,COc1cccc(C2CC(=O)N3CN(c4ccc(Br)cc4)CSC3=C2C#N)c1 (stereo not drawn),-2.72
25,CC1CCCCC1NC(=O)C1(C)Cn2c(cc3sccc32)C(=O)N1Cc1ccco1 (stereo not drawn),2.7

row,SMILES,z-score
1,Cc1cc(NCc2cccs2)n2nc(Cc3cccc(F)c3)nc2n1,1.34
2,O=C(c1ccccc1)c1ccc2nc(NCCCO)c3nncn3c2c1,-1.78
3,Cc1ccc(S(=O)(=O)Nc2cccc(-c3cn4ccccc4n3)c2)cc1C,0.58
4,O=c1[nH]c(SCc2ccccc2)nnc1-c1ccccc1,-0.2
5,Cc1cccc(NS(=O)(=O)c2ccc(-c3ccc(=O)[nH]n3)o2)c1C,0.96
6,CN(C)CCCNc1cc(N2CCN(c3ccccc3F)CC2)c2noc3c2c1C(=O)c1ccccc1-3,5.01 (active)
7,CCc1ccc(Nc2nn3c(=O)c4cc5c(cc4nc3s2)OCO5)cc1,3.98
8,COc1cccc(C2Nc3cccc4cccc(c34)N2)c1,21.3 (active)
9,O=C1c2ccc(O)cc2O[C@H](c2cc(O)c(O)c(O)c2)[C@H]1O,9.31 (active)
10,Cc1ccc2cc(-c3noc(CC(C)C)n3)c(=O)[nH]c2c1,-1.58
11,O=C(CSCc1cnn(-c2ccccc2)c1-n1cccc1)Nc1ccccc1F,1.3
12,O=C(CSc1nnc(-c2ccco2)c(-c2ccco2)n1)Nc1ccc(Br)cc1,24.6 (active)
13,Cc1noc2ncnc(N3CCCC(C(=O)Nc4ccccn4)C3)c12 (stereo not drawn),0.85
14,CCOc1ccccc1NS(=O)(=O)c1cc2c3c(c1)C(C)C(=O)N3CCC2 (stereo not drawn),2.12
15,COc1ccc(-c2cc(=O)c3c(O)cc(O[C@@H]4O[C@H](CO[C@@H]5O[C@@H](C)[C@H](O)[C@@H](O)[C@H]5O)[C@@H](O)[C@H](O)[C@H]4O)cc3o2)cc1O,4.29
16,CCCN1C(=O)c2cc3sccc3n2CC1(C)C(=O)NC1CCC(C)CC1 (stereo not drawn),1.88
17,COc1ccc(-n2c(=O)[nH]c(=O)c3sc(NC(=O)Nc4ccccc4)nc32)cc1,-0.15
18,Oc1ccc(-c2csc(Nc3cccnc3)n2)cc1,-0.3
19,CCc1ccc(S(=O)(=O)Nc2cccc(-c3ccc(S(C)(=O)=O)nn3)c2)s1,-0.88
20,CCC(C)NC(=O)c1ccc2c(=O)n(C)c3n[nH]c(=O)n3c2c1 (stereo not drawn),-1.23
21,CCN(c1cccc(C)c1)c1c(-c2ccc(C)c(C)c2)c(=O)c1=O,1.19
22,O=C(c1cc(-c2ccccc2)n[nH]1)N1CCn2c1nc1ccccc12,0.42
23,Cc1ccc2cc(-c3noc(CCC(N)=O)n3)c(=O)[nH]c2c1,6.88 (active)
24,Oc1ccc(C2Nc3cccc4cccc(c34)N2)cc1,4.86 (active)
25,CCc1c(CN2CCN(Cc3ccccc3)CC2)csc1C,1.69

row,SMILES,z-score
1,Nc1cc(=O)nc(SCc2ccccc2)n1Cc1ccco1,0.7
2,C[C@@H]1O[C@@H](O[C@H]2[C@@H](Oc3cc(O)c4c(c3)O[C@H](c3ccc(O)cc3)CC4=O)O[C@H](CO)[C@@H](O)[C@@H]2O)[C@H](O)[C@H](O)[C@H]1O,2.09
3,CCN(CC)C(=O)CCc1nc(CN2CCN(S(=O)(=O)c3cccs3)CC2)no1,-6.66
4,O=C1COc2cc(S(=O)(=O)CCC(=O)N3CCCC3)c(Cl)cc2N1,0.78
5,O=C(NC1CCCCC1)c1ccc(CNc2c(N3CCCC3)c(=O)c2=O)cc1,2.73
6,CCOC(=O)c1sc(=S)n2c1[nH]c(=O)c1ccc(C(=O)OC)cc12,3.58
7,CCSc1ncc(CO)n1Cc1ccc(F)cc1,0.78
8,CCn1c(C(C)N2CCCCC2)nc2ccccc21 (stereo not drawn),1
9,Cc1nnc2sc(-c3ccco3)nn12,-1.16
10,CCCc1cc(=O)[nH]c(Nc2cccc(Br)c2)n1,0.79
11,CCC1CN(C(=O)Nc2ccccc2)c2ccccc2O1 (stereo not drawn),1.11
12,CCOc1ccc(-c2nc3c(s2)CN(S(=O)(=O)c2cccc4nsnc24)CC3)cc1,0.4
13,CCc1ccc(N2CCn3c2nc2c3c(=O)n(CC(=O)O)c(=O)n2C)cc1,3.43
14,CCc1nc2nc(CSc3nnc(NC(=O)c4ccccc4)s3)cc(=O)n2[nH]1,2.53
15,O=S(=O)(c1ccc(C2Nc3ccc(Cl)cc3C3C=CCC32)cc1)N1CCOCC1 (stereo not drawn),-2.45
16,O=C(O)c1[nH]c2ccccc2c1-n1cccc1,13.1 (active)
17,C=CCc1ccccc1OCc1cc(=O)n2nc(-c3ccc(OC)cc3)sc2n1,-1.28
18,Cc1nn2c(=O)cc(CSc3nnc(COc4ccccc4C)n3C)nc2s1,-1.46
19,Cc1cccc(Nc2nc(-c3ccccc3)cs2)n1,1.14
20,C=CCN(Cc1nc(-c2cccc(C)c2)no1)S(=O)(=O)c1ccccc1,1.74
21,CCCS(=O)(=O)Nc1cccc(-c2ccc(S(=O)(=O)CC)nn2)c1,-0.4
22,Cc1ccc2nc(Nc3ncc4c(n3)CC(C)(C)CC4=O)nc(C)c2c1,1.31
23,CCCSc1ncc(CO)n1Cc1ccccc1,1.26
